From paper PMC4336329 (PLoS ONE, 2015) come the findings set out here.

The campaign covered roughly 310,000 compounds. About 2,200 (0.71%) showed an effect of 50% or more. Effects have a minus sign here. The sample holds strong results, similar compounds and a random draw of the others, so the mix is not that of the screen.

The target in this test is human ether-à-go-go-related gene (hERG) potassium channel (human, UniProt Q12809). As to the kind of experiment: primary screen, population patch clamp on CHO cells stably expressing hERG; higher = less effect of the substance.
human ether-à-go-go-related gene (hERG) potassium channel, sequence (Q12809 whole entry, looked up): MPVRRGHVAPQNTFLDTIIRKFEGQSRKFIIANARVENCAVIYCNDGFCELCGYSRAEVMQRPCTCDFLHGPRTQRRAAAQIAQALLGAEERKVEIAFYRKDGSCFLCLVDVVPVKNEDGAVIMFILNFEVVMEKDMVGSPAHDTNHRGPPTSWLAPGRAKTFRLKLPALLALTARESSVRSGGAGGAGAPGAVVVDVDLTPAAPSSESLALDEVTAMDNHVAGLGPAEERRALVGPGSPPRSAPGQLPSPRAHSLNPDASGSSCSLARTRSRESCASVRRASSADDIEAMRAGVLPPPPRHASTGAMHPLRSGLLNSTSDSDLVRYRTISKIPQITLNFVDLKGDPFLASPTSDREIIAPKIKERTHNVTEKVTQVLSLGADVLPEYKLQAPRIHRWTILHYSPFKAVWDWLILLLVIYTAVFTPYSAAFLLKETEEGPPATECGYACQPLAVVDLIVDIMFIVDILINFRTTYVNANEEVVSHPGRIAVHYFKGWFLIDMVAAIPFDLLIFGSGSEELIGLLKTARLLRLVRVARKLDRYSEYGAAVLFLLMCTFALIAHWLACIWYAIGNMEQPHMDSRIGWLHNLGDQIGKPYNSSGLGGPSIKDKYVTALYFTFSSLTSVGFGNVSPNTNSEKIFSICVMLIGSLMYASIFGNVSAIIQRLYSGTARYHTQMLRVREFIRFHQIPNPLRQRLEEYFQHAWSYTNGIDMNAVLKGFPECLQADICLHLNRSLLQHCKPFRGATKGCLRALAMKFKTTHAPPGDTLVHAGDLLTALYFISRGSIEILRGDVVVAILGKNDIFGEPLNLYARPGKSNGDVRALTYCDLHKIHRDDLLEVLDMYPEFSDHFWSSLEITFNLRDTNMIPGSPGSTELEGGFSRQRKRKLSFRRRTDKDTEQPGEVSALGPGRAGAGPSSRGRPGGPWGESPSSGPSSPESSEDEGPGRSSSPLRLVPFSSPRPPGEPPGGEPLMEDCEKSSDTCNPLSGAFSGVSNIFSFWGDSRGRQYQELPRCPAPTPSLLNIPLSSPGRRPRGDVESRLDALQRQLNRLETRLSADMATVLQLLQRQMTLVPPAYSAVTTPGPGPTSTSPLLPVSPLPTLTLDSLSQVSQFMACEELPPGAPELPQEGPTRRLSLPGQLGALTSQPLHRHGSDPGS
As to `CCC1CCCCN1CCCNC(=O)C1CCC(CNS(=O)(=O)c2c(C)cc(C)cc2C)CC1` (centres unmarked), the “hERG current change (%, negative = inhibition) at 1uM” value is -3.19%.

Turning to `Cc1ccc(N(CC(O)CN2CCCC2)S(=O)(=O)c2ccc(C)cc2)cc1.Cl` (centres unmarked), the “hERG current change (%, negative = inhibition) at 1uM” value is -81.7%. For the compound `C=C(C)CSc1nc(N)c2c(C)c(C)sc2n1`, the “hERG current change (%, negative = inhibition) at 1uM” value is recorded as 10.3%. `CCOC(=O)N1CCN(c2nc(-c3ccc(Cl)cc3)cs2)CC1`: the “hERG current change (%, negative = inhibition) at 1uM” value stood at -8.51%. For `CCCc1c(C(=O)N/N=C/c2cccnc2)nnn1-c1nonc1N` the value was 16.6%; for `O=C(/C=C/c1cccc(F)c1)Nc1cc(S(=O)(=O)N2CCOCC2)ccc1N1CCCC1`, 0.626%; for `Nc1cccc2c1C(=O)N(C(=O)c1ccc(Cl)c(S(=O)(=O)N3CCCCCC3)c1)C2=O`, 13.1%. In the case of `COc1ccc(S(=O)(=O)N2CCC(C(=O)NCCc3ccccc3)CC2)cc1` it was 9.96%; in that of `COCC(C)N1CCC(n2nccc2NC(=O)c2ccccc2Cl)CC1` (centres unmarked), -1.49%. For `Cc1cc(Cl)c2oc(C(=O)N3CCN(C(=O)c4ccco4)CC3)c(C)c2c1` the value was 7.14%; for `COc1ccc(C2CC(c3ccccc3)=NN2c2ccc(S(N)(=O)=O)cc2)cc1OC` (centres unmarked), 7.52%.

As for `CCC(C)Sc1nc2c(c(=O)[nH]c(=O)n2C)n1Cc1ccc(Cl)cc1` (centres unmarked), the “hERG current change (%, negative = inhibition) at 1uM” value is listed as 2.15%. For `COc1ccc(-c2csc(N(CCCN(C)C)C(=O)c3ccccc3C)n2)cc1.Cl` the value was -2.13%. For `O=C(NCCCn1ccnc1)/C(=C\c1cccnc1)NC(=O)c1ccccc1F` the value was 8%. On to `O=S(=O)(Nc1nc2ccccc2nc1NCCN1CCOCC1)c1cccc(Cl)c1`, for which the “hERG current change (%, negative = inhibition) at 1uM” value came out at 8.11%.

In the case of `O=C(O)C(=O)O.c1ccc(COc2ccc(OCCCN3CCCCC3)cc2)cc1`, the “hERG current change (%, negative = inhibition) at 1uM” value was -57.7%. For `CC(C)(C)C(=O)Nc1ccc2oc(-c3cc(F)c(F)cc3Cl)nc2c1` the value was 15.8%.

For `COc1ccc(CC2(CO)CCN(Cc3ccc4nsnc4c3)CC2)cc1`, the “hERG current change (%, negative = inhibition) at 1uM” value was -4.45%. For `Cc1ccc(S(=O)(=O)N(C)Cc2ccc(-c3nnc4n3CCC4)cc2)cc1` the value was 0.889%. In the case of `Cc1cc(C)c(CN2CCN(Cc3ccc(C)o3)C(CCO)C2)c(-n2cccn2)c1` (centres unmarked) it was -70.9%; in that of `O=[N+]([O-])c1ccc(N2CCCCC2)cn1`, 13.9%; in that of `COc1cccc(NC(=O)NCCCCc2ccccc2)c1`, -0.169%. For `CCCC(=O)Nc1nc2c(C)c(Cl)ccc2s1` the value was 6.64%; for `CN1CCN(C(=O)/C(=C/c2ccccc2)c2ccccc2)CC1`, -33.2%; for `Cc1ccc(C)c2c(N)c3c(nc12)CCCCC3.O=C(O)c1cncc(Br)c1`, -51.9%. As to `CCOS(=O)(=O)[O-].CC[n+]1c(/C=C/Nc2ccccc2)oc2ccc(OC)cc21`, the “hERG current change (%, negative = inhibition) at 1uM” value is -68.8%. In the case of `COc1cc(NC(=O)C/C(C)=N/NC(=O)C(=O)NC2CCCCC2)c(OC)cc1Cl` it was -66.8%. For `CN1CC[C@@]2(C)c3cc(O)ccc3N(C)C2O1` (some centres unmarked) the value was 4.17%; for `O=C(Nc1ccnn1C1CCN(C/C=C/c2ccccc2)CC1)c1ccccc1Cl`, -92.1%; for `Cc1nn(C)c(Cl)c1CN1CCCC(C(=O)Nc2cccc(-n3cccn3)c2)C1` (centres unmarked), -3.6%. In the case of `Cc1[nH]c(C)c(S(=O)(=O)NCCc2ccc(S(N)(=O)=O)cc2)c1C(=O)N1CCCC1` it was 12.3%; in that of `Cc1onc(-c2ccccc2)c1-c1ccnn1C(=O)NC(C)C`, 6.54%. Consider `COc1cccc(NC(=O)CN2CCN(c3ccc(F)cc3)CC2)c1`, for which the “hERG current change (%, negative = inhibition) at 1uM” value is 2.77%. In the case of `COc1ccc(CN2C3CCCC2CC(NC(=O)Nc2ccccc2C)C3)cc1` (centres unmarked) it was -36.5%.

`CC1CCc2c(sc3ncnc(NCCN4CCOCC4)c23)C1` (centres unmarked): the “hERG current change (%, negative = inhibition) at 1uM” value was -13.1%. For `O=C(CCC1CCN(C(=O)c2ccccc2Cl)CC1)NCc1ccc(F)cc1` the value was 4.08%; for `Brc1ccc(CN2CCN(Cc3c[nH]c4ccccc34)CC2)cc1.O=C(O)C(=O)O`, -22%; for `CS(=O)(=O)c1ccc(Cl)c(NC(=O)c2cc(S(=O)(=O)N3CCOCC3)ccc2N2CCCC2)c1`, -60.2%. For `COCCCn1c(=S)[nH]c2c(sc3ccccc32)c1=O` the value was 14.1%; for `Cc1ccc(Cn2c(SCCN3CCCCC3)nc3c2c(=O)[nH]c(=O)n3C)cc1`, -77.5%. As to `COc1cc(C(=O)N2CCN(CCCc3ccccc3)CC2)cc(OC)c1OC`, the “hERG current change (%, negative = inhibition) at 1uM” value is listed as 3.21%. For `O=c1[nH]c(=O)c2nc3ccccc3nc2[nH]1` the value was 2.78%; for `CC(C(=O)N1CCN(c2ccccc2)CC1)N1C(=O)C2CC=CCC2C1=O` (centres unmarked), 10.3%.

For `OC[C@H]1O[C@@H](Oc2ccc3cc(Br)ccc3c2)[C@H](O)[C@@H](O)[C@H]1O`, the “hERG current change (%, negative = inhibition) at 1uM” value came out at 4.75%.

In the case of `COc1cc(SC)ccc1C(=O)N1CCc2ccccc21`, the “hERG current change (%, negative = inhibition) at 1uM” value was 13.9%.

For the compound `Cc1ccc(CNC(=O)COc2ccc3c(c2)CCC3)cc1`, the “hERG current change (%, negative = inhibition) at 1uM” value stood at -2.48%. For `CCN1CCCC1Cn1cnc2c([nH]c3ccc(OC)cc32)c1=O` (centres unmarked) the value was -58.5%. For `O=C(CNC(=O)c1ccc(F)cc1)c1ccc(Cl)cc1` the value was 19.6%.

For `CC1(C)CC(c2nc(-c3ccc([N+](=O)[O-])cc3)cs2)CCO1` (centres unmarked), the “hERG current change (%, negative = inhibition) at 1uM” value was 9.08%. In the case of `N#Cc1ccc(OCC(O)CN2CCN(CC(O)COc3ccc(C#N)cc3)CC2)cc1` (centres unmarked) it was -91.3%. For `Cc1ccc(S(=O)(=O)Nc2ccc(C(=O)NCc3cccnc3)cc2)cc1` the value was 10.9%.

As for `CN(C)CCCN(C(=O)c1ccco1)c1nc2c(F)cc(F)cc2s1.Cl`, the “hERG current change (%, negative = inhibition) at 1uM” value is on record as -60.2%. In the case of `CCOC(=O)C1(Cc2ccc(Cl)cc2)CCN(C(C)Cc2ccc(O)c(OC)c2)CC1` (centres unmarked) it was -7.39%; in that of `CCOC(=O)CS(=O)(=O)c1ccc(O)cc1`, 26.2%.

In the case of `COc1ccc(Cn2cc3c(-c4ccc(F)cc4)nnc-3c3cc(OC)c(OC)cc32)cc1`, the “hERG current change (%, negative = inhibition) at 1uM” value was -75.6%. For `COc1cccc(CC2(CO)CCCN(Cc3cn[nH]c3-c3ccc(F)cc3)C2)c1` (centres unmarked) the value was 6.39%; for `CCN(CC)/C(N)=N/c1nc(C)cc(C)n1`, 3.23%. For `O=C(Cn1ccc([N+](=O)[O-])n1)N1CCCCCC1` the value was 13.1%; for `O=C(N/C(=C/c1ccc([N+](=O)[O-])cc1)C(=O)N1CCOCC1)c1ccco1`, -34.6%. `CCC(C)(C)n1nnnc1C(c1ccncc1)N1CCC(C)CC1` (centres unmarked): the “hERG current change (%, negative = inhibition) at 1uM” value is recorded as -0.168%. On to `CC(Nc1nc(N2CCOCC2)nc2ccccc12)c1ccccc1` (centres unmarked), for which the “hERG current change (%, negative = inhibition) at 1uM” value is listed as -52.7%. In the case of `CCOc1ccc(/C(O)=C2/C(=O)C(=O)N(CCCN3CCOCC3)C2c2ccc(F)cc2)cc1C` (centres unmarked) it was 16.5%. In the case of `CCn1c(SCC(=O)N/N=C/c2c[nH]c3ccccc23)nnc1-c1ccc(C)cc1` it was 9.39%; in that of `COc1ccc(CN2CCCC(CNC(=O)c3ccc(F)cc3)C2)cc1OC` (centres unmarked), -54.3%. In the case of `O=C(Nc1ccccc1)N1CCCc2ccccc21` it was -28.2%.

Turning to `CCc1ccc(NC(=S)N(CCN2CCCCC2)Cc2ccco2)cc1`, the “hERG current change (%, negative = inhibition) at 1uM” value was -34.7%.

In the case of `CCCCN1C2CCCC1CC(NC(=O)c1cccc(Cl)c1)C2` (centres unmarked), the “hERG current change (%, negative = inhibition) at 1uM” value was -63%.

Turning to `CCC(CC)C(=O)Nc1ccc(C)c(O)c1`, the “hERG current change (%, negative = inhibition) at 1uM” value is reported as 5.34%. For `COc1ccc(CCn2c(=N)c(C(=O)NCCN3CCOCC3)cc3c(=O)n4ccccc4nc32)cc1OC` the value was 10.4%; for `CCC(c1nnnn1C1CCCCC1)N1CCN(C2CCCC2)CC1.Cl` (centres unmarked), 11.6%. In the case of `CC(=O)Nc1cc2c(cc1NC(=O)c1cnccn1)OCCO2` it was 19.8%; in that of `CN(C)CCN(C(=O)c1ccc2c(c1)OCCO2)c1nc2ccc(Cl)cc2s1.Cl`, 10.8%; in that of `CN1CCN(c2nc(-c3ccccc3Cl)nc3ccccc23)CC1`, -19.8%.

For the compound `Cl.N=c1n(CCN2CCCC2)c2ccccc2n1CC(O)c1ccc(Cl)c(Cl)c1` (centres unmarked), the “hERG current change (%, negative = inhibition) at 1uM” value amounted to -33.2%. In the case of `Cc1ccc(C(=O)NC(=S)N(C)C2CCCCC2)cc1`, the “hERG current change (%, negative = inhibition) at 1uM” value was 6.79%.

On to `COc1ccc(C(=O)c2coc3ccc(O)c(CN4CCCC4)c23)cc1`, for which the “hERG current change (%, negative = inhibition) at 1uM” value was -56.9%. For `CCC(=O)c1ccc(OCC(O)CN2CCOCC2)cc1` (centres unmarked) the value was 17.8%; for `CCC1CCCCN1CCCNC(=O)c1cn(CC)c2ccc(S(=O)(=O)N(C)C3CCCCC3)cc2c1=O` (centres unmarked), -75.5%. Consider `CCOc1cc(C2NC(=O)NC(C)=C2C(=O)OC(C)CC)cc(Br)c1O` (centres unmarked), for which the “hERG current change (%, negative = inhibition) at 1uM” value was 10.2%. In the case of `Br.O=C(CN1C2=NCCN2c2ccccc21)c1ccc2c(c1)OCO2` it was -42.1%; in that of `COc1ccccc1NCC(=O)N/N=C/c1cccnc1`, 4.49%. Regarding `CNC(=O)CN(c1cc(C)ccc1C)S(C)(=O)=O`, the “hERG current change (%, negative = inhibition) at 1uM” value is 2.83%. Turning to `CC(C)(C)C(=O)Cn1c(NCCCl)nc2ccccc21.Cl`, the “hERG current change (%, negative = inhibition) at 1uM” value was 13.8%.

On to `O=C(Cc1ccc([N+](=O)[O-])cc1)NCc1ccccn1`, for which the “hERG current change (%, negative = inhibition) at 1uM” value is recorded as 12.5%. For `CCOc1ccc(CN2CCN(Cc3cc4c(cc3Cl)OCO4)CC2CCO)cc1` (centres unmarked) the value was -62.9%; for `COCCNC(=O)C1CC(c2ccccc2C(F)(F)F)=NO1` (centres unmarked), 14.7%; for `COc1ccc(C)cc1NC(=O)CN1CCN(C/C=C/c2ccccc2)CC1`, -45.2%. For `Cc1cc(C)c(N2C(=O)C3C4CC(=O)C(c5ccccc54)C3C2=O)c(C)c1` (centres unmarked) the value was 3.35%; for `O=C1C2CCCCN2C(=O)N1CCN1CCN(c2ccc([N+](=O)[O-])cc2)CC1` (centres unmarked), -69.7%. For `COc1cccc(CC2(CO)CCN(Cc3cccn3-c3cccnc3)CC2)c1` the value was -6.04%; for `Cc1c(Cl)cccc1NC(=O)COc1ccc(S(=O)(=O)N2CCOCC2)cc1`, 3.86%; for `Cc1ccsc1C(=O)C1CCCN(Cc2ccc(-n3cccn3)cc2)C1` (centres unmarked), -3.18%. With `CSc1nc(NCc2ccco2)c2c3c(sc2n1)CN(C)CC3`, the “hERG current change (%, negative = inhibition) at 1uM” value came out at -38.8%.

Consider `O=C(CCCN1C(=O)C2CCCCN2C1=O)N1CCN(c2ccc([N+](=O)[O-])cc2)CC1` (centres unmarked), for which the “hERG current change (%, negative = inhibition) at 1uM” value is -78.5%. For `CCn1cc(CN2CCC(n3nccc3NC(=O)c3ccccc3C)CC2)cn1` the value was -14.9%.
